Consider 47 compounds from PubChem BioAssay AID1986 (Sanford-Burnham Center for Chemical Genomics, 2009).

The whole screen tested about 290,000 compounds, of which about 890 (0.31%) were called active. Rule as the data show it: active = inhibition mostly above about 52% (no sharp cut-off); inactive = mostly below about 76%. Many of the other results were omitted from the sample, so actives are more common in it than they were.

A short description of the experiment: inhibitors of HIV fusion peptide binding, primary screen, biochemical, uHTS, fluorescence dequenching (AID 1986). The settings on record: cell-free peptide binding, 30 min, stronger effect = higher value.
The mark [1] stands for this setting: measured here: repeat confirmation average inhibition, at 18.6 µM.

What is called inhibition is the drop in the measured response relative to a control, in per cent. For `COc1cc(/C=C(\C#N)c2nc3ccccc3[nH]2)cc(Br)c1OCc1ccccc1`, the inhibition (at 20 µM) was 6.5% (inactive).
On the same count and under the same terms, with `N#Cc1c(-c2ccccc2)nc(SCC(=O)Nc2ccccc2)[nH]c1=O` the figure was 22% (inactive).
As for `Cn1cccc1/C=C1\SC(=S)N(NC(=O)c2ccccc2)C1=O`, the inhibition (at 20 µM) is 35.3% (inactive).
Take `Cc1ccsc1/C=N/NC(=O)c1ccccn1`: for the setting “at 20 µM”, the inhibition is -0.7% (inactive).
Consider `O=C(NN1C(=O)/C(=C/C=C/c2ccco2)SC1=S)c1ccncc1`, for which the inhibition (at 20 µM) was 68.5% (active).
The same measure, in the same setting: the same measure for `O=C(O)c1cccc(Cn2c(Cl)c(/C=N/NC(=O)c3ccccc3Cl)sc2=O)c1`: 6.2% (inactive); for `CN(C)c1cccc(NC(=O)c2cccc3ccccc23)c1`: -1.2% (inactive).
Still for that read-out and setting: the same measure for `Cc1ccc(C2C3CN(C(C)C)CC=C3C(C#N)=C(N)C2(C#N)C#N)cc1` (stereo unspecified): 87.6% (active); for `COc1ccc(CNc2cc(C)nc3ccc(OC)cc23)cc1`: -0.2% (inactive).
Consider `CCOc1cc([N+](=O)[O-])cc2c1C(=O)Nc1ccccc1O2`, for which the inhibition is, setting by setting: (at 20 µM) 104% (active); under setting [1], 57.4%.
Turning to `CC1=NN(c2nc(-c3ccc(Cl)cc3)cs2)C(=O)C1`, the inhibition (at 20 µM) was -1.9% (inactive).
Still for that read-out and setting: with `O=C(N/N=C/c1cccc([N+](=O)[O-])c1)c1ccc2nc[nH]c2c1` the figure was -2.3% (inactive); with `CC(=O)c1cccc(NC(=O)CSc2ccc(-c3ccc4c(c3)OCO4)nn2)c1`, 0.3% (inactive); with `COC(=O)c1ccc(OCC2c3cc(OC)c(OC)cc3CCN2C(=O)c2ccco2)cc1` (stereo unspecified), -1.1% (inactive).
Take `N#CC1=C(N)C(C#N)(C#N)C2(CCC3(CC2)OCCO3)C2CC3(CC=C12)OCCO3` (stereo unspecified): the inhibition (at 20 µM) is 5.6% (inactive).
The same measure, in the same setting: with `O=c1[nH]c(C2CCN(S(=O)(=O)c3ccc(S(=O)(=O)NC4CC4)cc3)CC2)nc2c1nnn2Cc1ccccc1` the figure was -0.4% (inactive).
Still for that read-out and setting: the same measure for `CN(C)c1ccc(N=Nc2nc3ccccc3n2C)cc1`: -6% (inactive); for `CCN1CCc2c(sc(NC(=S)NC(=O)c3ccccc3)c2C#N)C1`: 26.3% (inactive); for `CCOC(=O)N1CCC(N2C(=O)c3ccccc3C2Nc2cc(C)cc(C)c2)CC1` (stereo unspecified): -0.9% (inactive).
For the compound `O=C(Nc1nnc(-c2ccco2)s1)C1CC1`, the inhibition (at 20 µM) is 0.3% (inactive).
Same read-out and setting: with `COc1ccc(C(=O)/C(C#N)=N/Nc2ccc([N+](=O)[O-])cc2)cc1` the figure was 5.5% (inactive).
In the case of `COc1ccc(CC(=O)N/N=C/c2ccc(-c3cccc(C(=O)O)c3)o2)cc1OC`, the inhibition (at 20 µM) was 28.8% (inactive).
On to `CN(C(=O)c1ccc(S(=O)(=O)N(C)C)cc1)c1ccc2ccccc2c1`, for which the inhibition (at 20 µM) is -2% (inactive).
As to `COc1cnc(N(C)C)nc1Sc1cccc(Cl)c1`, where the note is “at 20 µM”, the inhibition was 1.2% (inactive).
The same measure, in the same setting: with `O=c1[nH]c2ccccc2nc1/C=C(\O)c1cccs1` the figure was 66.1% (active); with `COc1cccc(/C=N/NC(=S)Nc2cccc(C(=O)O)c2)c1O`, 7.9% (inactive); with `Cc1ccc(C)c(N(C(=O)c2csnn2)C(C(=O)NC2CCCCC2)c2ccncc2)c1` (stereo unspecified), -2.4% (inactive).
Take `O=C1c2cccc3c(N4CCCCC4)ccc(c23)C(=O)N1CCO`: the inhibition (at 20 µM) was -0.2% (inactive).
`C[C@@H]1Cc2c(O)c(O)cc(O)c2C(=O)O1`: where the note is “at 20 µM”, the inhibition was 27.3% (inactive).
Same read-out and setting: with `CC(=O)Nc1cccc(CNCc2cccc(NC(C)=O)c2)c1` the figure was -0.7% (inactive); with `O=C(CN1CCC(Cc2ccccc2)CC1)N1CCc2ccccc2C1`, 0.8% (inactive).
`CC(C)c1ccc(S(=O)(=O)/N=C2\C=C(NS(=O)(=O)c3ccccc3)C(=O)c3ccccc32)cc1`: the inhibition (at 20 µM) is 74.7% (active).
Take `CCC(C)NC(=O)c1ccccc1NC(=O)COc1ccc(OC)cc1` (stereo unspecified): under “at 20 µM”, the inhibition was 1% (inactive).
Regarding `CC(C)N(C(=O)Cn1cc(S(=O)(=O)CC(=O)NC2CCCCC2)c2ccccc21)C(C)C`, under “at 20 µM”, the inhibition was -0.7% (inactive).
For the compound `O=C(O)C(Cc1ccccc1)N1C(=O)/C(=C/C=C/c2ccco2)SC1=S` (stereo unspecified), the inhibition (at 20 µM) was 69.2% (active).
On the same count and under the same terms, the same measure for `Cn1nc(C(F)(F)F)cc1-c1ccc(S(N)(=O)=O)s1`: 2.8% (inactive); for `O=C(Nc1cccc(-c2cn3ccccc3n2)c1)c1cnccn1`: -0.3% (inactive).
Same read-out and setting: with `CCOC(=O)c1cnc2c(ccc3ccccc32)c1NCCN(C)C` the figure was -0.1% (inactive).
Still for that read-out and setting: with `COc1ccc(OCC(=O)Nc2ccncc2)cc1` the figure was 1.1% (inactive); with `Cc1ccc2c(c1)c(N=O)c(O)n2Cc1ccc(Cl)cc1`, -0.1% (inactive); with `Cc1c(NC(=O)c2c(F)cccc2F)c(=O)n(-c2ccccc2)n1C`, 0.4% (inactive).
In the case of `CCn1c(SCC(=O)NC(C)C)nnc1-c1cccs1`, the inhibition (at 20 µM) was -1.3% (inactive).
As to `COc1cc(C2CC(=O)N(CC(=O)NCC3CCCO3)c3ccccc3S2)cc(OC)c1OC` (stereo unspecified), under “at 20 µM”, the inhibition was 0.6% (inactive).
With `N#C/C(=C\c1ccc(N2CCOCC2)o1)C(=O)NC1CCCCC1`, the inhibition (at 20 µM) is 66.5% (active) and the inhibition under setting [1] amounted to 55.2%.
As for `CCOCCCNc1nc2c(C)cccn2c(=O)c1/C=C1\SC(=S)N(CC(C)C)C1=O`, the inhibition (at 20 µM) was 58.9% (active) and the inhibition under setting [1] came to 63.6%.
Regarding `COC(=O)c1ccccc1NC(=O)c1ccc2c(c1)OCCCO2`, for the setting “at 20 µM”, the inhibition is -0.4% (inactive).
Consider `Cn1c(CCN2CCCCC2)nc2cc(NC(=O)NC3CCCCC3)ccc21`, for which the inhibition reads like this: (at 20 µM) 53.5% (inactive); under setting [1], 1.9%.
